In all, about 5,500 compounds went through this assay and about 2,000 (36%) were called active. Another 18% or so got no clear call; they are omitted. No stated cut-off is given here; in the data, active means normalized growth mostly below about 0.91 (no sharp cut-off); inconclusive means no clear call, values can overlap the other calls; inactive means mostly above about 0.92. The list shows a part of the results.
Test: chemical genetic growth profiling, strain panel (AID 1159580);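 further: tested at 20 µM; growth read once vehicle control cultures reached saturation at 30 °C; 1 = growth at the plate median or of vehicle wells; lower values mean less growth of the strain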
Settings: S. cerevisiae deletion strains, growth OD

Measured: normalized growth

CCN1CN=C(SCc2ccc(Br)cc2)NC1
inactive: locus YAL013W, strain DEP1, hits give low values 1.01 | locus YBR229C, strain ROT2, hits give low values 1.01 | locus YCL061C, strain MRC1, hits give low values 1.02 | locus YDL101C, strain DUN1, hits give low values 0.998 | locus YDL134C, strain PPH21, hits give low values 1.01 | locus YDR150W, strain NUM1, hits give low values 0.995 | locus YEL061C, strain CIN8, hits give low values 1.01 | locus YGR078C, strain PAC10, hits give low values 0.998 | locus YHR030C, strain SLT2, hits give low values 0.902 | locus YHR087W, strain rtc3, hits give low values 0.999 | locus YJL187C, strain SWE1, hits give low values 1.01 | locus YJR043C, strain POL32, hits give low values 0.988 | locus YJR075W, strain HOC1, hits give low values 0.98 | locus YKL190W, strain CNB1, hits give low values 1.02 | locus YLR039C, strain RIC1, hits give low values 0.982 | locus YLR058C, strain SHM2 (second series), hits give low values 1.02 | locus YLR085C, strain ARP6, hits give low values 1.02 | locus YLR262C, strain YPT6, hits give low values 0.953 | locus YML094W, strain GIM5, hits give low values 0.996 | locus YMR219W, strain ESC1, hits give low values 0.999 | locus YMR263W, strain SAP30, hits give low values 1.01 | locus YMR307W, strain GAS1, hits give low values 1.17 | locus YNL153C, strain GIM3, hits give low values 0.986 | locus YNL298W, strain CLA4 (second series), hits give low values 0.984 | locus YNL322C, strain KRE1, hits give low values 1.01 | locus YNR030W, strain Alg12, hits give low values 0.999 | locus YPL055C, strain LGE1, hits give low values 1.06 | locus YPL241C, strain CIN2, hits give low values 0.995 | locus YPR135W, strain CTF4, hits give low values 0.98

— PubChem BioAssay AID1159580 (chemical genetic matrix, 2015)
